MITF primary: inhibitors of human MITF | O75030 | AlphaScreen MITF homodimerization, bead proximity signal | inhibition, % at 2.6 µM | 0.91% of 650,000 active | AID 1259374; in the data active = inhibition above about 50%;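 note: 0% = vehicle wells with protein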
TEAD-YAP inh: TEAD-YAP interaction inhibition; inhibition, % at 9.12 µM; HEK-TIYL cells, TEAD-Gal4/YAP UAS-luciferase luminescence; AID 1259422; 1.4% of 640,000 active; in the data active = inhibition above about 32%;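 note: 0% = median of test compound wells and 100% = reference inhibitor wells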
FBW7 activator: human FBW7 E3 ligase activation, primary screen; 0.13% of 650,000 active; Q969H0; AID 1259310; normalized activity (activation), % at 26.1 µM; AlphaScreen FBW7–phospho-cyclin E peptide binding, activator screen; in the data active = normalized activity above about 1.9%;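 note: purified mutant Fbw7 with reduced substrate affinity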
GPR151 ag: activators of human GPR151; activation, % at 11.2 µM; Q8TDV0; PathHunter beta-arrestin GPR151 cells, luminescence; 1% of 650,000 active; in the data active = activation above about 4.9%;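 note: 0% = median of compound wells and 100% = cells with positive control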
Target sequence (Q8TDV0 whole entry, looked up): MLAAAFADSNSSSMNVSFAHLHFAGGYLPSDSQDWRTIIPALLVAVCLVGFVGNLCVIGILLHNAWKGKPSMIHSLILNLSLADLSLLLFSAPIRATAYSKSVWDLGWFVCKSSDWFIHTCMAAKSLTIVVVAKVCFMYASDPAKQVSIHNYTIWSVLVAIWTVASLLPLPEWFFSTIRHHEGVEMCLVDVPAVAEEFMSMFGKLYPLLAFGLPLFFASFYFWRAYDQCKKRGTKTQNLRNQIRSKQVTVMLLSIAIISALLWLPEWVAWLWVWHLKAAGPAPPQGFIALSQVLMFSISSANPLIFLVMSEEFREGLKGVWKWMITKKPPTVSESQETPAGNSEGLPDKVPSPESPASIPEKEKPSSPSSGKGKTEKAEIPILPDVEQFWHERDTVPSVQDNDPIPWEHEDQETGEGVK
GPR151 conf act: confirmation of human GPR151 activators; shares compounds with GPR151 ag; GPR151 PathHunter beta-arrestin cells, luminescence, 90 min; % of EA-reagent control over plate median; activation, % at 11.2 µM; 6,700 tested, under 10 active; AID 1508609;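 active = mean percent activation across replicates above the confirmation screen cutoff of 4.91%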
GPR119 ag: counter-screen for GPR151 activators: effect on human GPR119 | shares compounds with GPR151 ag | activation, % at 11.2 µM | GPR119 PathHunter beta-arrestin cells, luminescence, 90 min; 0 = compound-well median, 100 = enzyme-acceptor control | 0.3% of 6,700 active;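 active = mean percent activation in the counterscreen above 29.09%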;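 note: counterscreen on off-target GPR119 to flag nonselective hits from the GPR151 activator screen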
Numbers without * were called inactive. This is a sample that favours compounds with a hit; in the whole collection about 3.5% have one here.

`CCn1c(SCc2cccc(Br)c2)nnc1-c1cnccn1` gave MITF primary 4, TEAD-YAP inh -5, FBW7 activator 0, GPR151 ag 7.4*, GPR151 conf act 0 and GPR119 ag -1.
For CC(C)NC(=O)N1CCC2(CC1)OCCc1c2[nH]c2ccccc12 the results were MITF primary -8, TEAD-YAP inh -3, FBW7 activator -1 and GPR151 ag -1.
`O=C(CCN1CCc2ccccc2C1)c1ccc2c(c1)OCCO2` gave MITF primary 0, TEAD-YAP inh 10, FBW7 activator 0 and GPR151 ag 0.
Screening COc1ccc(NC2=C(C(C)=O)C(c3ccc(N(C)C)cc3)C(C(C)=O)C(C)(O)C2)cc1 (configuration not stated) returned MITF primary 1, TEAD-YAP inh 3, FBW7 activator 0, GPR151 ag 13*, GPR151 conf act 1 and GPR119 ag 13.
For COc1cccc(Nc2cc(N3CCCCCC3)c3noc4c3c2C(=O)c2ccccc2-4)c1 the results were MITF primary 27, TEAD-YAP inh -5, FBW7 activator 0 and GPR151 ag -1.
For CCOc1c(/C=C/c2[nH]c(=O)[nH]c(=O)c2[N+](=O)[O-])cccc1OC the results were MITF primary 5, TEAD-YAP inh 3, FBW7 activator 0 and GPR151 ag -1.
For CCOC(=O)Cn1cc(/C=C2\C(=O)N(c3cccc(Cl)c3)N=C2C)c2ccccc21 the results were MITF primary 6, TEAD-YAP inh 2, FBW7 activator 0 and GPR151 ag -1.
Cc1cc(C)cc(NC(=O)CN(c2ccc(Cl)c(Cl)c2)S(C)(=O)=O)c1 was read as MITF primary -35, TEAD-YAP inh 6, FBW7 activator 0 and GPR151 ag 0.
Screening CCN(CC)S(=O)(=O)c1ccc(C(=O)Nc2nc(-c3ccc(C)cc3C)cs2)cc1 returned MITF primary -2, TEAD-YAP inh 7, FBW7 activator 0 and GPR151 ag -2.
`Cn1c(=O)c2ncn(CC(=O)Nc3ccc(C(=O)O)cc3)c2n(C)c1=O` gave MITF primary 1, TEAD-YAP inh -4, FBW7 activator 0, GPR151 ag 5.2*, GPR151 conf act 0 and GPR119 ag 4.
Screening COc1ccc(C2C(C(=O)Nc3cccc(C(F)(F)F)c3)=C(C)NC3=C2C(=O)CCC3)cc1 (configuration not stated) returned MITF primary -9, TEAD-YAP inh -9, FBW7 activator 0 and GPR151 ag 0.
CC(C)N(C)C(=O)C1CC(=O)c2sc(NC(=O)c3ccccc3)nc2C1 (configuration not stated) was read as MITF primary 11, TEAD-YAP inh 4, FBW7 activator 0, GPR151 ag 6.4*, GPR151 conf act 0 and GPR119 ag 10.
`CCc1ccc(C(=O)COC(=O)CCC(=O)Nc2ccc(OC)cc2)cc1` gave MITF primary 17, TEAD-YAP inh 6, FBW7 activator 0, GPR151 ag 6.5*, GPR151 conf act -1 and GPR119 ag -6.
COC(=O)c1cc(NC(=O)c2ccc(N3CC4CC(C3)c3cccc(=O)n3C4)c(NC(=O)Nc3ccccc3)c2)cc(C(=O)OC)c1 (configuration not stated) was read as MITF primary -2, TEAD-YAP inh -12, FBW7 activator 0, GPR151 ag 6.7*, GPR151 conf act 1 and GPR119 ag 8.
`COCCCNC(=O)CN1C(=O)c2cccnc2Oc2ccc(Cl)cc21` gave MITF primary 7, TEAD-YAP inh 8, FBW7 activator 0 and GPR151 ag 3.
For Cc1cccc(C2=N/C(=C/c3ccccc3F)C(=O)O2)c1 the results were MITF primary -15, TEAD-YAP inh 11, FBW7 activator 0 and GPR151 ag -1.
Screening CCN(C(=O)NCc1noc2ccccc12)c1ccccc1 returned MITF primary -5, TEAD-YAP inh -9, FBW7 activator 0, GPR151 ag 5.6*, GPR151 conf act 0 and GPR119 ag 2.
Cc1ccc(N(CC(=O)Nc2ccccc2F)S(C)(=O)=O)cc1Cl was read as MITF primary 6, TEAD-YAP inh 13, FBW7 activator 0, GPR151 ag 15*, GPR151 conf act 0 and GPR119 ag -11.

Screening results deposited in PubChem BioAssay by The Scripps Research Institute Molecular Screening Center.
